Shown are actives, neighbours in structure and some others; about 3.6% of the full set was active somewhere.
Sfp inh = qHTS Assay for Inhibitors of Bacillus subtilis Sfp phosphopantetheinyl transferase (PPTase) | Biochemical Sfp PPTase activity, qHTS | 310,000 tested, 3.5% active | 4'-phosphopantetheinyl transferase ffp (Bacillus subtilis), Q9F4F7 | AID 1490, 2009 | Potency, µM, usual class: inhibitors;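 further: the enzyme is Sfp with the accession as filed and its product quenches rhodamine fluorescence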
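After 15 min at room temperature with compound, 15 nM Sfp received 5 uM rhodamine-CoA plus 12.5 uM BHQ-2-ybbR (50 mM Hepes pH 7.6, 10 mM MgCl2). Rate came from the fluorescence difference over 30 min, ex 525/em 598 nm.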
KDM4E inh = qHTS Assay for Inhibitors of Human Jumonji Domain Containing 2E (JMJD2E); Lysine-specific demethylase 4E (Homo sapiens), B2RXH2; JMJD2E catalytic domain, FDH-coupled NADH fluorescence (FDH is formaldehyde dehydrogenase); Potency, µM (titrated, usually from 57.1 µM), most hits filed as inhibitors; 230,000 tested, 1.6% active; AID 2147, 2009; active means well fitted inhibition curve with a large enough effect, not every such curve was filed as active; inconclusive means small, poorly fitted or top-dose-only effect, or another doubt; inactive means no such curve, though single readings can be large or run the other way; further: nearly all actives have a fitted effect of over 50% in size
NPSR antagonist = qHTS Assay for Antagonists of the Neuropeptide S Receptor: cAMP Signal Transduction; AID 1461, 2008; Potency, µM (top dose mostly 38.3 µM), actives largely listed as inhibitors; CHO-NPSR cells, cAMP TR-FRET, antagonist mode; 220,000 tested, 1% active; further: nearly all actives have a fitted effect of over 50% in size
Target sequence (Q6W5P4 whole entry, looked up): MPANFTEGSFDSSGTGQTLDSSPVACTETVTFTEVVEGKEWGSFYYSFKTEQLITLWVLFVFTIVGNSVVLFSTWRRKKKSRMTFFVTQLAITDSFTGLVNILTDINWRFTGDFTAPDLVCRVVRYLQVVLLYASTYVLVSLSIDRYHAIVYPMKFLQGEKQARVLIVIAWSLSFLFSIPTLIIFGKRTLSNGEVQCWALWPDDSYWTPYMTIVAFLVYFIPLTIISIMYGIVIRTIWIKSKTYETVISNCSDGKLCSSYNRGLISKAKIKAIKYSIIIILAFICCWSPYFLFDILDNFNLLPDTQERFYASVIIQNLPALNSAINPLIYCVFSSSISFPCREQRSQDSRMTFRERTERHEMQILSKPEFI
KAT2A inh = qHTS Assay for Inhibitors of GCN5L2; Potency, µM (titrated, usually from 58.9 µM), most hits filed as inhibitors; 390,000 tested, 0.21% active; AID 504327, 2011; GCN5L2 HAT assay, ThioGlo1 CoA-SH fluorescence
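ThioGlo1-coupled HAT assay: 20nM GCN5L2, 70uM acetyl-CoA, 75uM H3(1-25) peptide, pH 7.5. Fluorescence read at 340/540nm at start and after 20 min at room temperature.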
IMPase Li cell = qHTS Assay for Identifying the Cell-Membrane Permeable IMPase Inhibitors: Potentiation with Lithium; Potency, µM (top dose mostly 59.4 µM), actives largely listed as inhibitors; 210,000 tested, 0.35% active; CHO-M1 cells, IP1 TR-FRET (IP-One), carbachol + lithium;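 further: IP1 builds up when IMPase is blocked and the TR-FRET signal falls; nearly all actives have a fitted effect of over 50% in size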
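CHO cells stably expressing M1 receptor (2000/well) were cultured 16–30 h, then exposed to compounds with a small lithium addition for 30 min at 37C. IP1 was measured by TR-FRET competition; AC50 from Hill fits.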
Epigenetic derep = Quantitative High-Throughput Screen for Regulators of Epigenetic Control; murine LDR cells, GFP reporter derepression, 30 h; Potency, µM (titrated, usually from 53.9 µM), hits mostly activators; 280,000 tested, 0.2% active; further: nearly all actives have a fitted effect of over 60% in size
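Readout is the number of GFP-expressing murine LDR cells, counted by cytometry following washing. Cells were treated with compound for 30 h at 37 C; the stably integrated CMV-GFP locus is normally silent.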
Large screens that a line does not name were inactive. Unless noted, the call rests on the fitted dose curve; in most records, active means well fitted curve in the direction sought with a large enough effect; inconclusive means small, poorly fitted or top-dose-only effect, or another doubt; inactive means no such curve, though single readings can be large; an effect the other way counts as inactive or inconclusive.

CN(C)c1ccc(CN(C(=O)/C=C/c2ccco2)C2CCS(=O)(=O)C2)cc1 (stereo unspecified)	none (no result: IMPase Li cell)
CCc1ccccc1NC(=O)COc1ccc2c(=O)c(Oc3cc(C)ccc3C)coc2c1	Sfp inh 44.7µM
Cc1cc(NC(=O)c2cc(-c3ccc(C)s3)nc3ccccc23)no1	KDM4E inh inconclusive, KAT2A inh 28µM, IMPase Li cell inconclusive, Epigenetic derep inconclusive
CCOc1ccc(CN(C(=O)/C=C/c2ccco2)C2CCS(=O)(=O)C2)cc1 (stereo unspecified)	Sfp inh inconclusive (no result: KDM4E inh, NPSR antagonist, IMPase Li cell, Epigenetic derep)
O=C(O)COc1cccc2nsnc12	KDM4E inh 20µM
O=c1cc(CO)oc(C(Nc2ccccn2)c2ccccc2Cl)c1O (stereo unspecified)	Sfp inh 50.1µM, KDM4E inh inconclusive
OC(CNCCc1ccccc1)c1ccccc1 (stereo unspecified)	none
COc1cccc(NC(=O)C(NCC(C)(C)CN(C)C)c2ccccc2)c1 (stereo unspecified)	Sfp inh 79.4µM, KDM4E inh inconclusive
O=C(O)C1Nc2c(C(=O)N3CCOCC3)cccc2C2C=CCC12 (stereo unspecified)	Sfp inh 7.1µM, KDM4E inh inconclusive
Cc1cc(C)n2nc(SCC(=O)N/N=C/c3ccccn3)nc2n1	Sfp inh 56.2µM, KDM4E inh inconclusive
CCOC(=O)c1ccc(NC(=O)c2c(NCc3cccs3)sc3c2CCCCC3)cc1	KAT2A inh 22µM (no result: Sfp inh, KDM4E inh, NPSR antagonist, IMPase Li cell)
Cc1ccccc1CN1C(=O)c2ccccc2Sc2ccc(C(=O)NC3CCCC3)cc21	none (no result: Sfp inh, KDM4E inh, NPSR antagonist, IMPase Li cell)
COC(=O)C1CSc2[nH]c(=O)sc2C1c1ccccc1 (stereo unspecified)	Sfp inh 45µM
COC(=O)CSC1=C(C#N)C(=O)NC2(CCCCC2)S1	Sfp inh 25µM, KDM4E inh inconclusive, KAT2A inh inconclusive
Cc1nn(Cc2ccc(Cl)cc2)c(C)c1NC(=O)CSc1nc2c(c(C(F)(F)F)n1)CCc1ccccc1-2	Sfp inh 35µM
CCNc1ncc2nc(-c3cc(F)cc(F)c3)c(=O)n(C3CC3)c2n1	none (no result: KDM4E inh, NPSR antagonist, Epigenetic derep)
CCC(=O)O[C@H]1C(O[C@@H]2C(C)[C@H](O[C@H]3C[C@@](C)(OC)C(O)C(C)O3)C(C)C(=O)OC(CC)[C@@](C)(O)C(O)[C@H](C)C(=O)C(C)C[C@]2(C)O)OC(C)CC1N(C)C (stereo partly specified)	KAT2A inh 7.1µM, Epigenetic derep inconclusive (no result: NPSR antagonist)
O=C(Nc1nccs1)c1ccc(-c2ccc([N+](=O)[O-])cc2)o1	Sfp inh 25µM
COC(=O)C1=C(C(=O)OC)[C@@H]2N(Cc3ccccc3)c3ccccc3[C@@]23C[C@@H](C(=O)OC)N(S(=O)(=O)c2ccc(Br)cc2)C3=N1	none (no result: NPSR antagonist, KAT2A inh, Epigenetic derep)
CCCCc1nc2c(c3c1CC(C)OC3)CN(CCC(C)C)CC2 (stereo unspecified)	none (no result: KDM4E inh, NPSR antagonist, KAT2A inh, IMPase Li cell)
Cc1ccccc1NC(=O)CSc1cn(CC(=O)N(C(C)C)C(C)C)c2ccccc12	none (no result: Sfp inh, KDM4E inh, NPSR antagonist, IMPase Li cell)
Cc1ccc(S(=O)(=O)N2C(=O)C(c3ccccc3)SC2=Nc2ccccc2)cc1 (stereo unspecified)	Sfp inh 20µM
CCn1c(O)c(C=C2N=c3ccccc3=N2)sc1=S	none
O=C1C(Cl)=C(N2CCC(C(=O)O)CC2)C(=O)c2ccccc21	Sfp inh inconclusive, KAT2A inh inconclusive, Epigenetic derep inconclusive (no result: IMPase Li cell)
Cc1ccccn1	none (no result: KDM4E inh, NPSR antagonist, IMPase Li cell, Epigenetic derep)
O=C(/C=C/c1ccc(O)c(O)c1)O[C@@H]1C[C@@](O)(C(=O)O)C[C@H](O)[C@@H]1O	Sfp inh 50.1µM, KDM4E inh inconclusive (no result: NPSR antagonist, KAT2A inh)
Oc1ccc(/C=N/Nc2ccnc3cc(Cl)ccc23)cc1O	Sfp inh inconclusive, KDM4E inh inconclusive (no result: IMPase Li cell)
CCOc1ccc(CCNC(=O)C(CC)n2nc(C)c3c(C)n(-c4ccccc4)nc3c2=O)cc1 (stereo unspecified)	none (no result: Sfp inh, KDM4E inh, NPSR antagonist, IMPase Li cell)
COc1cc(-c2cc(=O)c3c(O)c(OC)c(OC)c(O)c3o2)ccc1O	Sfp inh 5.01µM, KDM4E inh 20µM
O=C1N=C(N2CCOCC2)S/C1=C/c1ccc(-c2ccccc2Cl)o1	none
O=C(C1CCC(Cn2c(=O)c3sccc3n(Cc3ccccc3F)c2=O)CC1)N1CCOCC1 (stereo unspecified)	none (no result: Sfp inh, KDM4E inh, NPSR antagonist, IMPase Li cell)
COC(=O)c1cc2sc(Cl)cc2n1Cc1nc(-c2ccccc2C)oc1C	none (no result: Sfp inh, KDM4E inh, NPSR antagonist, IMPase Li cell)
COc1ccc(CN(C(=O)/C=C/c2ccco2)C2CCS(=O)(=O)C2)cc1OC (stereo unspecified)	Sfp inh 50µM (no result: KDM4E inh, NPSR antagonist, IMPase Li cell, Epigenetic derep)
Cc1cc(C)n2nc(C(=O)Nc3nnc(C4CC4)s3)nc2n1	Sfp inh 50µM
